Test [1] in a line: NCI Yeast Anticancer Drug Screen. Data for the rad50 strain (AID 155).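 Also: 0% = growth of vehicle-only cultures of the same strain.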 Particulars: S. cerevisiae rad50 strain growth inhibition; at 50.0 µM; hits give high values. Put shortly:
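Cells are treated with compound, grown, and their growth is then scored against vehicle-only cultures of the same repair-deficient yeast strain.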

Test [2] is described as follows: NCI Yeast Anticancer Drug Screen. Data for the mec2-1 strain (AID 157). Particulars: S. cerevisiae mec2-1 strain, at 50.0 µM, hits give high values. Put shortly: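 Growth inhibition is read against vehicle-treated controls after compound exposure of the mec2-1 yeast strain, which is defective in DNA damage repair or cell cycle control.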
The nature of test [3]: NCI Yeast Anticancer Drug Screen. Data for the sgs1 mgt1 strain (AID 161).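 Also: 0% = growth of cultures given vehicle only.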 Conditions: S. cerevisiae sgs1 mgt1 strain, at 50.0 µM, hits give high values. Put shortly:
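Compounds are added to genetically altered yeast, and growth is compared with cultures given vehicle alone to give percent inhibition.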

Test [4] is described as follows: NCI Yeast Anticancer Drug Screen. Data for the cln2 rad14 strain (AID 165).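 Also: 0% = growth equal to vehicle treated cultures.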 Conditions: S. cerevisiae cln2 rad14 strain, at 50.0 µM, hits give high values. Put shortly: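 Growth inhibition, relative to vehicle-treated controls, is the read-out. The test organism is a yeast strain with defined genetic alterations, cln2 rad14.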
A short description of test [5]: NCI Yeast Anticancer Drug Screen. Data for the bub3 strain (AID 167). Particulars: S. cerevisiae bub3 mutant strain, at 50.0 µM, hits give high values. In short, it runs like this: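 Part of a panel of yeast mutants defective in DNA damage repair or cell cycle regulation. Each strain is grown with compound, and inhibition is calculated relative to solvent-treated cultures.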

Test [6] in a line: NCI Yeast Anticancer Drug Screen. Data for the mlh1 rad18 strain (AID 175). Conditions: S. cerevisiae mlh1 rad18 strain growth inhibition; at 50.0 µM; hits give high values. Put shortly:
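Cells of a genetically altered yeast strain, deficient in DNA damage repair, were treated with compound. Their growth was then compared with that of vehicle-treated cultures to give inhibition.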

This is part of a sample that, as a whole, favours compounds with a hit. Of some 79,000 tested, about 15% had one in any assay. A number with no mark means an inactive call. The source made the active and inactive calls. Rule as the data show it: active = growth inhibition above about 70%; inactive = the rest.

In the case of `C=C1C(=O)OC2(C)CCC1CC1OC1(C)CCC=C(C)CCC2O` (stereo unspecified), the growth inhibition in test [1] was 3.7%; in test [2], -39.1%; in test [3] it was 17.4%; in test [4], 8%; in test [5], -17.7%; in test [6] it was -39.5%.
`CCC(=O)Nc1cccc(OC(=O)NC2CCCCC2)c1`: the growth inhibition in test [1] is 1.35%; in test [2], 13.1%; in test [3], 16.2%; in test [4] it was 1.3%; in test [5] it was 20.2%; in test [6] it was 11.1%.
Turning to `CN(C)/N=C1/CCC(C(F)(F)F)(C(F)(F)F)O1`, the growth inhibition in test [1] is 40.1%; in test [2] it was 31.6%; in test [3], 41.5%; in test [4] it was 28.9%; in test [5] it was 5.1%; in test [6] it was -18.4%.
With `CCCCCCCCC(=O)OCC(=O)N(C)C`, the growth inhibition in test [1] was 15.6%; in test [2], 8.8%; in test [3], 6.35%; in test [4], 13.3%; in test [5], 2.9%; in test [6], 9.4%.
Turning to `CSc1ncc(Br)c(Sc2nccn2C)n1`, the growth inhibition was 11.4% in test [1]; 7.3% in test [2]; 14.3% in test [3]; 4.7% in test [4]; -12% in test [5]; 2.85% in test [6].
For the compound `COc1ccc2c(=O)c(S)coc2c1`, the growth inhibition in test [1] was 35.8%; in test [2], 36.5%; in test [3], 22.3%; in test [4], 9%; in test [5] it was -1.15%; in test [6], 41%.
For `CCOC(COc1ccc2ccccc2c1)OCC`, the growth inhibition in test [1] was -18.6%; in test [2], 0.5%; in test [3], 0.55%; in test [4], -55.7%; in test [5] it was 6.9%; in test [6], -10.1%.
For `CCCCNS(=O)(=O)c1ccc(C)cc1`, the growth inhibition in test [1] was -24.6%; in test [2], -26.4%; in test [3], -23%; in test [4], -42.7%; in test [5] it was -22%; in test [6], -21.3%.
As to `CCCC(/C=N/Nc1ccc([N+](=O)[O-])cc1[N+](=O)[O-])=C\c1ccccc1`, the growth inhibition was -12.1% in test [1]; -29.2% in test [2]; 10.6% in test [3]; -22.9% in test [4]; 27.1% in test [5]; -50% in test [6].
For the compound `CC(C)N(CCC#N)C(=S)Nc1cccc(C(F)(F)F)c1`, the growth inhibition in test [1] is 21.6%; in test [2], 13.2%; in test [3] it was 25.1%; in test [4] it was 0.25%; in test [5], 12.2%; in test [6], -2.85%.
For `CNC(=O)OCc1c(C)oc(-c2ccc(Cl)c(Cl)c2)c1COC(=O)NC`, the growth inhibition in test [1] was 47.5%; in test [2], -7.15%; in test [3], 34.5%; in test [4] it was 24.1%; in test [5], 12.3%; in test [6] it was 14.4%.
For the compound `CC(=O)OC1C=CC2Oc3ccc(C)cc3C1(C)O2` (stereo unspecified), the growth inhibition is 12.8% in test [1]; -4.05% in test [2]; 14.4% in test [3]; 28.2% in test [4]; 23.6% in test [5]; 34.9% in test [6].
With `O=C(O)CCCCCCCCCC(=O)O`, the growth inhibition in test [1] was -15.1%; in test [2], -17.5%; in test [3], 0%; in test [4], -24.9%; in test [5], -7.7%; in test [6], 9.05%.
On to `NCCCN=c1ccc2c3c1c(O)c1c(O)ccc(=O)c1c3[nH]n2CCNCCO`, for which the growth inhibition in test [1] was 89.1% (active); in test [2] it was 35.1%; in test [3], 33.3%; in test [4], 17.9%; in test [5], 28.6%; in test [6], 36.2%.
Consider `O=C1C2CCCC3CCCC(C(=O)N1NC1CCCCC1)C32` (stereo unspecified), for which the growth inhibition in test [1] was 39.4%; in test [2] it was 28.6%; in test [3], 27.9%; in test [4], 29.7%; in test [5] it was 53.4%; in test [6], 49%.
On to `CCCCCCCCCCCCCCCCCC(=O)Oc1ccc(OCc2ccccc2)cc1`, for which the growth inhibition in test [1] was -13.5%; in test [2], -25.6%; in test [3], -11.4%; in test [4] it was 16.2%; in test [5], -11.4%; in test [6], -16.6%.
Turning to `Nc1nc(N)c2nc3c(nc2n1)C(=O)N(c1ccc(C(=O)O)cc1)C3`, the growth inhibition is 1.55% in test [1]; 34.9% in test [2]; 27.9% in test [3]; -2.8% in test [4]; 32.1% in test [5]; 23.2% in test [6].
Consider `CCN(CC)C(=S)SCCCS(=O)(=O)O`, for which the growth inhibition in test [1] is 17.7%; in test [2], -9.95%; in test [3], 1.75%; in test [4], 9.2%; in test [5], 22.3%; in test [6] it was 8.75%.
Turning to `NC(=O)c1cn[nH]c1N`, the growth inhibition in test [1] was 4.05%; in test [2], 6.2%; in test [3] it was 14.2%; in test [4] it was -29.6%; in test [5], -3.4%; in test [6], 0.55%.
As to `CC(=O)OCC1C(=O)OCC1C(=O)N1Cc2cc3ccccc3nc2C1` (stereo unspecified), the growth inhibition in test [1] was -10.6%; in test [2] it was -1.55%; in test [3], 13.7%; in test [4], -18.9%; in test [5], 31.2%; in test [6] it was -9.85%.
On to `CCNC(=O)[B-][N+](C)(C)C`, for which the growth inhibition in test [1] is 6.75%; in test [2], 0.05%; in test [3], 3.75%; in test [4] it was 35.4%; in test [5] it was -12.4%; in test [6], 4.5%.

Source of the values: PubChem BioAssay (NCI).
